This is part of a sample that, as a whole, favours compounds with a hit. Of some 83,000 tested, about 20% had one in any assay.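 Cell lines were cultured in 96-well plates, exposed to a single compound concentration, and assessed for percent growth 48 hours later.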 Unmarked numbers belong to inactive results. Calls of active or inactive are those of the source. The calls were made as follows: active = growth percent below 10; inactive = the rest.

For the first assay, the system named is EKVX NSCLC. Kind of assay: NCI-60 one-dose screen, 48 h (100 = growth as untreated, 0 = no growth, -100 = all killed). As to conditions: 10 µM unless noted.
As to `Cc1ccc2c(c1)n([O-])c1cc(Cl)ccc1[n+]2=O`, the growth is 94.6%.
Same read-out and setting: in the case of `CN1/C(=C\C=C\C2=[N+](C)c3ccccc3C2(C)C)C(C)(C)c2ccccc21` it was 13.3%.
Still for that read-out and setting: as for `CC/C(=C(\c1ccccc1)c1ccc(OCCNC)cc1)c1ccccc1`, the figure is -69.2% (active).
`CCN(CC)Cc1cc(Nc2c3ccc(Cl)cc3nc3c(C)cccc23)ccc1O`: the growth was -40.4% (active).
In the case of `C=CC[N+]1(CCO)CCN=C1CCCCCCCCCCCCC` (centres undefined), the growth is -29.4% (active).
In the case of `N#Cc1ccc(NC(=O)Nc2ccc(Cc3ccc(NC(=O)Nc4ccc(C#N)cc4)cc3)cc2)cc1`, the growth was 14.5%.
`CC1=NNC(=O)C1C` (centres undefined): the growth is 102%.
In the case of `COc1nc2c(cc1S(=O)(=O)c1ccccc1)CCc1c-2cnn1Cc1ccccc1`, the growth was 36.1%.
For the compound `O=C(/C=C\c1ccc2ccccc2n1)c1cc(Cl)ccc1O`, the growth was 85.9%.
For the compound `CCc1ccc(C(c2ccc(CC)cc2)C(Cl)(Cl)CCl)cc1`, the growth is 95.8%.
Turning to `C=CCSc1nnc(-c2ccc(C(C)(C)C)cc2)n1-c1cccc(C(F)(F)F)c1`, the growth is 22.2%.
As for `CSc1ncnc2c1ncn2C1CCCO1` (centres undefined), the growth was 95.6%.
On to `OCC1C2C=CC(C2)C1CO` (centres undefined), for which the growth was 102%.
On the same count and under the same terms, in the case of `Cc1ccc(/C=C2\Oc3cc(OCC(=O)c4ccc(Cl)cc4)ccc3C2=O)cc1` it was 107%; in that of `Cn1c2c(Cl)c(Cl)ccc2c2ccn3c(=O)c4ccccc4nc3c21`, 80.8%; in that of `CCN(CC)CCCC(C)NCCCNc1cccc2cccnc12` (centres undefined), 101%.
With `C=CC[N+]1(CC)CCN=C1CCCCCCCCCCCCCCCCC` (centres undefined), the growth was -75.7% (active).
In the case of `CCN(CC)CCCNc1cc(OC)cc2nc3cc(Cl)ccc3nc12`, the growth was 0.555% (active).
Take `CCCCCCCCCCNC(=O)CCl`: the growth is 95.9%.
As for `CCOC(=S)SCc1ccc(Cl)cc1`, the growth was 83.8%.
Still for that read-out and setting: as for `CCN(CC)CC(C)Nc1ccc([N+](=O)[O-])c2sc3ccccc3c(=O)c12` (centres undefined), the figure is 34.5%; as for `Cc1cc2c(cc1C)NC1=C(N2)OC(c2c3ccccc3cc3ccccc23)C1=O` (centres undefined), 22.2%.
In the case of `CCOC(=O)C(C#N)C1CCCCC1` (centres undefined), the growth is 94.9%.
Consider `Nc1cccc(NC(=O)C(=O)Nc2cccc(N)c2)c1`, for which the growth is 94%.
With `CCN(CC)c1ccc(/C=C/C2=[N+](C)c3ccccc3C2(C)C)cc1`, the growth was 0.0796% (active).
Same read-out and setting: as for `CN(C)c1ccc(/C=C(\C#N)c2nc3ccccc3s2)cc1`, the figure is 89.5%; as for `CCN(CC)CC(O)CNc1c2ccc([N+](=O)[O-])cc2nc2cc(OC)c(OC)cc12` (centres undefined), -27.4% (active); as for `COc1nc2c(cc1S(=O)(=O)c1ccccc1)CCc1c-2cnn1-c1ccc(Cl)cc1`, 90.4%.
Same read-out and setting: in the case of `Cc1cc(-c2nc3ccccc3s2)ccc1NC(=O)COc1ccc(Cl)cc1` it was 78.9%.
Same read-out and setting: in the case of `N#Cc1c(N)nc(N)nc1Nc1ccc(Br)cc1` it was 44.1%; in that of `CCN(CC)CC(C)(C)C(=O)/C=C/c1ccccc1`, 26.7%.
Take `CNc1cc2nc3cc(NC)c(C)cc3cc2cc1C`: the growth was -0.852% (active).
Still for that read-out and setting: in the case of `O=C(COc1cccc(/C=C2/Oc3ccccc3C2=O)c1)Nc1nccs1` it was 74.7%; in that of `O=C(Cc1ccccc1)c1ccc(Cl)cc1`, 87.4%.
On to `O=C(O)c1cccnc1Br`, for which the growth is 107%.

A further assay has as its system SN12C renal. The description is as above. Particulars: 10 µM unless noted.
Regarding `Cc1ccc2c(c1)n([O-])c1cc(Cl)ccc1[n+]2=O`, the growth is 100%.
Turning to `CC/C(=C(\c1ccccc1)c1ccc(OCCNC)cc1)c1ccccc1`, the growth was -90.5% (active).
Still for that read-out and setting: in the case of `N#Cc1ccc(NC(=O)Nc2ccc(Cc3ccc(NC(=O)Nc4ccc(C#N)cc4)cc3)cc2)cc1` it was 29.5%.
Regarding `CC1=NNC(=O)C1C` (centres undefined), the growth is 96.1%.
With `O=C(/C=C\c1ccc2ccccc2n1)c1cc(Cl)ccc1O`, the growth was 110%.
Same read-out and setting: in the case of `C=CCSc1nnc(-c2ccc(C(C)(C)C)cc2)n1-c1cccc(C(F)(F)F)c1` it was 29.4%.
Regarding `CSc1ncnc2c1ncn2C1CCCO1` (centres undefined), the growth is 99.1%.
`Cc1ccc(/C=C2\Oc3cc(OCC(=O)c4ccc(Cl)cc4)ccc3C2=O)cc1`: the growth is 116%.
On to `Cn1c2c(Cl)c(Cl)ccc2c2ccn3c(=O)c4ccccc4nc3c21`, for which the growth is 104%.
Same read-out and setting: as for `CSc1[nH]c2ncnc(N)c2c1C#N`, the figure is 99.4%.
In the case of `CCN(CC)CCCC(C)NCCCNc1cccc2cccnc12` (centres undefined), the growth is 86.5%.
Consider `CCN(CC)CCCNc1cc(OC)cc2nc3cc(Cl)ccc3nc12`, for which the growth was 13.1%.
Consider `CCCCCCCCCCNC(=O)CCl`, for which the growth was 63.8%.
Regarding `O=C(O)c1ccc2c(c1Sc1ccccc1)C(=O)c1ccccc1C2=O`, the growth is 96.6%.
For the compound `CCN(CC)CC(C)Nc1ccc([N+](=O)[O-])c2sc3ccccc3c(=O)c12` (centres undefined), the growth is 37.2%.
Take `Cc1cc2c(cc1C)NC1=C(N2)OC(c2c3ccccc3cc3ccccc23)C1=O` (centres undefined): the growth was 14.3%.
As to `O=C(Nc1ccc(CN2CCOCC2)cc1)c1[nH]ncc1Nc1ncnc2sccc12`, the growth is 10.4%.
Take `CCOC(=O)C(C#N)C1CCCCC1` (centres undefined): the growth was 79.6%.
Same read-out and setting: in the case of `Nc1cccc(NC(=O)C(=O)Nc2cccc(N)c2)c1` it was 88.6%; in that of `CN(CC(=O)N(Cc1ccc(C2CCCCC2)cc1)c1ccc(C(=O)NO)cc1)S(=O)(=O)c1c(F)c(F)c(F)c(F)c1F`, 86.1%.
Take `CCN(CC)c1ccc(/C=C/C2=[N+](C)c3ccccc3C2(C)C)cc1`: the growth is 1.41% (active).
As for `CN(C)c1ccc(/C=C(\C#N)c2nc3ccccc3s2)cc1`, the growth was 104%.
With `CCN(CC)CC(O)CNc1c2ccc([N+](=O)[O-])cc2nc2cc(OC)c(OC)cc12` (centres undefined), the growth was -34.1% (active).
As to `Cc1cc(-c2nc3ccccc3s2)ccc1NC(=O)COc1ccc(Cl)cc1`, the growth was 88.3%.
Regarding `N#Cc1c(N)nc(N)nc1Nc1ccc(Br)cc1`, the growth was 85.1%.
In the case of `CCN(CC)CC(C)(C)C(=O)/C=C/c1ccccc1`, the growth was 41.1%.
Turning to `CNc1cc2nc3cc(NC)c(C)cc3cc2cc1C`, the growth was 14.2%.
Regarding `O=C(COc1cccc(/C=C2/Oc3ccccc3C2=O)c1)Nc1nccs1`, the growth was 70.3%.
For the compound `O=C(Cc1ccccc1)c1ccc(Cl)cc1`, the growth is 89%.

These data come from PubChem BioAssay (NCI).
